In all, about 52,000 sequences went through this assay and about 210 (0.4%) were called active. The sample as a whole holds a higher share of actives than the screen did. Unmarked numbers belong to inactive results.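 How the source made its calls: active means gene whose silencing raises cell survival under the drug, median off-target-corrected z-score across its silencing RNAs 2 or more; inactive means the rest.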
Experiment: Resistance to Poly (ADP-Ribose) Polymerase inhibitor: Gene Identification via Genome-wide siRNA Screen
Details: mouse BRCA2 R2336H ES cells, olaparib, CellTiter-Glo viability; stronger effect = higher value
Source text: The role of Poly (ADP-Ribose) Polymerase (PARP) proteins in DNA repair has been elegantly utilized for the synthetic lethality-based treatment of BRCA-deficient tumors by PARP inhibitors. PARP inhibitors are now being used for treatment of BRCA-deficient breast and ovarian cancers. […] While several mechanisms of drug resistance have been identified, majority of these tumors develop drug resistance due to unknown causes. To identified novel regulators of chemo-resistance in BRCA2-mutated cells, we performed a genome wide siRNA library screen. We have found ES cells expressing a hypomorphic allele of BRCA2 to be hypersensitive to PAPP inhibitors (such as olaparib). We used ES cells expressing a mutant allele of BRCA2 that has a single amino acid substitution at position 2336 (arginine to histidine, R2336H). The screen was conducted using an Ambion (Thermo) Silencer Mouse Genome siRNA collection. The library targets 17,575 mouse genes with 3 siRNAs per gene. TET2 (E130014J05Rik) was identified as a top candidate.
Transfections were performed in 384 well plates (Corning 3707). Plates were coated with 0.1% gelatin in H2O overnight at ambient temperature. Gelatin solution was aspirated (BioTek EL406) and siRNAs were printed using a Bravo VPrep liquid handler integrated within a BioCel automation platform (Agilent). Cell viability was measured using CellTiter Glo (Promega). For transfections, […] of serum free media containing Lipofectamine RNAiMax […] was added to wells containing siRNA (0.8pmol). Lipid and siRNA were allowed to complex for 45 min at ambient temperature before addition of 1000 cells in DMEM, 30% FBS to yield final transfection mixtures containing 20 nM siRNA in DMEM, 15% FBS. PARPi (olaparib, AZD2281) was added 48 h post-transfection (500 nM) and viability (CellTiter Glo, Promega) was assayed 72 h later on a PerkinElmer Envision 2104 Multilabel plate reader. Ambion Silencer Select Negative Control #2 was incorporated on all screening plates (16 wells) and the median negative control value on each plate was used for normalization. An siRNA targeting Trp53 was used as a positive control. This control yielded a median protective effect of ~1.9 fold versus negative control throughout the screen. The median absolute deviation (MAD) based z-score was calculated for each siRNA. Genes were then ranked by taking the median value for all siRNAs tested against a given gene. Scores were also adjusted for seed-based off-target effects to help deprioritize likely false positives.

| Sequence | z-score |
| --- | --- |
| GGUACAGGAAAAAAGAAGATT against Msl31 | -0.435 |
| GGGAUGAGUAUGCUUAUGGTT against Rgpr | 0.176 |
| GCCUAGACCAGAGAAAGGUTT against AW555464 | 0.139 |
| CCUGCAGCUGUAAAACCUGTT against Mt4 | -0.909 |
| CGAUGACAUCAGGAUUGUUTT against Gpr128 | 1.23 (active) |
| GCCUCAAAACUUCUUGUUCTT against Mxd3 | 0.892 |
| GGCCAUUAACAGCAGUCUGTT against Kifc1 | -2.66 |
| GGGUUUCUGUUUGAUUCCATT against Gria1 | 1.91 (active) |
| CCCAUGUUCGAUGGGAAAGTT against Adprt1 | 0.293 (active) |
| GGCAGCGCAAUGGAUUAGUTT against Chrng | 1.99 (active) |
| GCCAACUCAGUUUUGAAUGTT against 4930404J24Rik | -0.142 |
| GGAUCCAAGCAUUAUAGUGTT against LOC229512 | -0.425 |
| GUUGAGGACUUCUUGCUGGTT against Cmar | -1.03 |
| GGCUGAACUCAAAAAGACGTT against Hand1 | 2.07 |
| GCACCUUAAAAAUGAAGAUTT against D12Ertd551e | -0.616 |
| GGACCUGUUUGAAGAAAAGTT against Gnai2 | -0.66 |
| CCUUCGAACUCGAAAAAUUTT against Olfr722 | 0.346 |
| CCAGCAUAUCUACUGUUCUTT against V1rf2 | -0.647 |
| GGAUUCUGCCUGAUCAAUGTT against 1110008F13Rik | -1.08 |
| GCUAGUUGGAGCUAGAUUATT against E130320D18 | 0.013 |
| CGAUGUACUGUCUCUUUUGTT against Ywhaz | 1.53 |
| GGACCACCUAAGUUUAAGCTT against Pde6g | 2.55 (active) |
| GGGACUUUUUUUGAAUCCUTT against Ndrg3 | 0.835 |

| Sequence | z-score |
| --- | --- |
| GGUCGACUUAAGAUAAUAATT against Itgb6 | 1.94 (active) |
| GCUUGCAUGUACAGACAUUTT against Olfr517 | 1.3 |
| CCGGGUGCUGUUCUAUAAGTT against Pecam1 | 0.0651 |
| GCUGAAAUACCACUCUCCGTT against Chl1 | -1.28 (active) |
| CCACCAGACUCAUAUUAACTT against LOC433501 | -0.496 |
| GGUGCUAGUGUAUGAAUUATT against 9830109N13Rik | 2.24 |
| GGUGCAGCCACGAAAACAUTT against Lmln | 1.57 |
| GCAAAACCUACUGCGUGGATT against 2410195B05Rik | 0.682 |
| GUUUUCUUGAGACAGUUAATT against 1810008A14Rik | -0.106 |
| GCAAUGGUUGGUUCAAUAATT against 5730427C23Rik | -1.47 |
| GGGAUACCAUGGGAAUAGUTT against Vps52 | 0.468 |
| GAUCUUAUAUGUUGGUGGUTT against V1rc2 | -0.413 |
| GCGCAAGUACCUCAAGAGUTT against Grem2 | 0.717 |
| GGAUCCCACACUUUUCUGATT against Rxra | 1.02 |
| GGAGUGAAAUUUACUGGGUTT against Hdgfrp3 | 1.78 |
| GCGGAUUUAGUGGCUGGCUTT against Opn5 | -2.04 |
| GGCUAAUGUAUCGUCUGAGTT against Asb16 | 0.422 (active) |
| GGGACUUCUUGUGAAUGGATT against Mobp | -0.971 |
| GCAAUGUCGCCAAACGUAATT against Zfpn1a1 | -0.213 |
| CCCUCUUUAUCGUCUGUGATT against Gpha2 | -0.468 |
| CCUGAGAACAUUUUAAUCATT against Tas2r116 | -0.685 |
| GGAGUACCUGGACAUUGUGTT against 1110032N12Rik | 0.677 |
| GGAACAGGACUUUUGAUAATT against 2700050F09Rik | 1.03 (active) |

| Sequence | z-score |
| --- | --- |
| GGACUGGUUCUUCAGUACCTT against Cradd | 2.24 |
| CAAAUUAUGAGUGAGAACCTT against Olfr340 | -1.17 |
| CCAAAUUCAUUCUAGCUCGTT against Copeb | 0.474 |
| GCCAAUGUAACCUUCAAAATT against Lypla1 | 0.603 |
| GGAUAAACUUCCAUCUUUCTT against Car14 | 1.27 |
| CCCGGAACUUAACUCUGUATT against LOC381438 | -0.264 |
| CCUGGUAACAGUCAUAAAUTT against Lhfpl2 | -0.196 |
| CCUUAUCCAAGAGUAGGGCTT against AY534250 | 1.03 |
| GCAAGCAGAUCUGAUAUCATT against 2700050F09Rik | 4.76 (active) |
| GGGACAGUCUUCAGUGACATT against 0610037L13Rik | -2.25 |
| GGAAGAUGUCCAAACCCGCTT against Tm4sf7 | 0.167 |
| CCCAGGACUCAUGAUUACATT against Tas2r134 | -1 |
| CGAAAGAAGGUGAGGGCUCTT against Ppp1r9a | -0.95 |
| GGACUGCUAUGGGUCUUCATT against Clk3 | -1.64 |
| GGGUUUAAUCAUGAUAGAATT against E130014J05Rik | 3.95 (active) |
| GCUCCUAGGAACUUGGUUATT against Pacsin2 | 2.36 (active) |
| GGUGAAACUGAAUAAAAUCTT against 4931406C07Rik | 1.09 |
| GCAUUGGCUGUACUACUAUTT against Psg18 | -0.196 |
| GGAUAAUUCAGACAACAAUTT against Fus | 3.47 (active) |
| GGAUUUCGACAAUAUGAAGTT against Chrnb2 | 2.24 (active) |
| GCAGGUGCCAACAUUAUUGTT against 0610039C21Rik | 1.5 |
| GGACACAAAUGACAUCAACTT against Ptpns1 | -0.156 |

— PubChem BioAssay AID1347423 (Functional Genomics Laboratory (NCATS/FGL), 2020)
